Results reported in PubChem BioAssay (NCATS).
Results filed as inconclusive are left out. Calls of active or inactive are those of the source. Calls follow the shape of the dose curve; as a rule, active = well fitted cell-killing curve with a large enough effect; inconclusive = small, poorly fitted or top-dose-only effect, or effect the other way; inactive = no such curve, though single readings can be large or run the other way.

assay: Quantitative High-Throughput drug screen in 47 multiple myeloma cell lines against the NCATS MIPE library collection: KHM11_PLB cell viability assay (AID 1918962); conditions: KHM11 myeloma cell viability, CellTiter-Glo ATP luminescence, 48 h; series mostly up to 45.8 µM; also: nearly all actives have a fitted effect of over 35% in size
From the text: PI: Beverly A. Mock Ph.D.
Laboratory of Cancer Biology and Genetics,
Center for Cancer Research, National Cancer Institute,
National Institute of Health, Bethesda, Maryland
Drug resistance and disease progression are common in multiple myeloma (MM) patients, underscoring the need for new therapeutic combinations. […] We hypothesized that effective combinations would reduce MYC expression and enhance p16 activity. […] These preclinical data identify potentially useful drug combinations for evaluation in drug-resistant MM and reveal potential mechanisms of combined drug sensitivity.
Described herein is the primary MIPE qHTS used to cherrypick compounds. Validated compounds were then further tested for potential synergistic activiy.
[1] Peat TJ, Gaikwad SM, Dubois W, Gyabaah-Kessie N, Zhang S, Gorjifard S, Phyo Z, Andres M, Hughitt VK, Simpson RM, Miller MA, Girvin AT, Taylor A, Williams D, D'Antonio N, Zhang Y, Rajagopalan A, Flietner E, Wilson K, Zhang X, Shinn P, Klumpp-Thomas C, McKnight C, Itkin Z, Chen L, Kazandijian D, Zhang J, Michalowski AM, Simmons JK, Keats J, Thomas CJ, Mock BA. Drug combinations identified by high-throughput screening promote cell cycle transition and upregulate Smad pathways in myeloma. Cancer Lett. 2023 Aug 1;568:216284. doi: 10.1016/j.canlet.2023.216284. Epub 2023 Jun 24. PMID: 37356470; PMCID: PMC10408729.
SEQUENCE No. (e.g., 1, 2, 3, etc.); […] (e.g., Cells, Incubation, Reagent, etc.); VALUE and DESCRIPTION.
1; Cells; 5 uL; white, solid bottom 1536-well Greiner assay plate.
2; Compounds; 23 nL; Kalypsis pin tool (Wako USA) equipped with a 1536-well pin head to transfer to the assay plates.
3; Incubation; 48 hours; 37C incubation.
4; Reagent;5uL; CellTiter Glo (Promega).
5; Detector; 425V; Luminescence; Viewlux PerkinElmer.
NOTES (numbers refer to Sequence numbers above)
1. The cell-based screening methods employed in this study were like those previously published. Briefly, the corresponding myeloma cell lines were screened in 1,536-well plates with 500 cells, 5-uL per well for inhibition of cell viability (assessed by measuring ATP levels with CellTiterGlo).
2. NCATS MIPE 4.0 library of approved and investigational drugs were added using the Kalypsis pin tool. Wells treated with DMSO only for 100% viability and media only wells for 0% viability were used as controls.
3. The assay plates were covered and incubated for 48 hours in a 37C, 5% CO2 incubator with controlled humidity.
4. After 48 hours, CellTilter-GloTM luminescent substrate mix (Promega) reagent was added to the assay plate and plates we incubated for 5 min at room temperature.
5. Signal was measured as median relative luminescence units on a ViewLux (PerkinElmer) multiplate reader.
[1] Heske CM, Davis MI, Baumgart JT, Wilson K, Gormally MV, Chen L, Zhang X, Ceribelli M, Duveau DY, Guha R, Ferrer M, Arnaldez FI, Ji J, Tran HL, Zhang Y, Mendoza A, Helman LJ, Thomas CJ. Matrix Screen Identifies Synergistic Combination of PARP Inhibitors and Nicotinamide Phosphoribosyltransferase (NAMPT) Inhibitors in Ewing Sarcoma. Clin Cancer Res. 2017 Dec 1;23(23):7301-7311. doi: 10.1158/1078-0432.CCR-17-1121. Epub 2017 Sep 12. PMID: 28899971; PMCID: PMC6636827.
Potency is read from the fitted curve at half-maximal effect.

Compound | Potency
Cn1cc(CNCC2CCN(c3ncc(C(=O)NO)cn3)CC2)c2ccccc21 | 66.2 nM (active)
O=C(C=Cc1ccc(CN(CCO)CCc2c[nH]c3ccccc23)cc1)NO | 209 nM (active)
CNC(=O)c1ccc(Nc2cc(Nc3ccccc3S(=O)(=O)C(C)C)c3cc[nH]c3n2)nc1 | 833 nM (active)
C[C@H](NCc1ccc(OCc2cccc(F)c2)cc1)C(N)=O | 1480 nM (active)
CCc1ccc(C(=O)Nc2cc(CN3CCN(C)CC3)cc(C(F)(F)F)c2)cc1C#Cc1cnc2ccnn2c1 | 9350 nM (active)
C[C@@]12C[C@@]3(O)O[C@@H](O1)[C@]1(COC(=O)c4ccccc4)[C@@H]3C[C@@]12O[C@@H]1O[C@H](CO)[C@@H](O)[C@H](O)[C@@H]1O | inactive
CC[C@H]1OC(=O)[C@H](C)[C@@H](O[C@H]2C[C@@](C)(OC)[C@@H](O)[C@H](C)O2)[C@H](C)[C@@H](O[C@@H]2O[C@@H](C)C[C@H](N(C)C)[C@@H]2O)[C@](C)(O)C[C@@H](C)C(=O)[C@H](C)[C@@H](O)[C@]1(C)O | inactive
NC(=O)Nc1cc(-c2ccc(CN3CCOCC3)cc2)sc1C(N)=O | 935 nM (active)
COc1ccc(C=Cc2cc(OC)c(OC)c(OC)c2)cc1NC(=O)[C@H](N)CO | inactive
CO[C@@H]1[C@@H](O)[C@H](O)[C@@H](n2c3c(Cl)cccc3c3c4c(c5c6cccc(Cl)c6[nH]c5c32)C(=O)NC4=O)O[C@@H]1CO | 1180 nM (active)
NC(=NCCCCCCN=C(N)N=C(N)Nc1ccc(Cl)cc1)N=C(N)Nc1ccc(Cl)cc1 | 5900 nM (active)
COc1cc(C)c(Sc2cnc(NC(=O)c3ccc(CNC(C)C(C)(C)C)cc3)s2)cc1C(=O)N1CCN(C(C)=O)CC1 (stereo not given) | 14800 nM (active)
C[C@@H](Cc1cc2c(c(C(N)=O)c1)N(CCCO)CC2)NCCOc1ccccc1OCC(F)(F)F | inactive
CCC(C(=O)O)C1CCC(C)C(C(C)C(O)C(C)C(=O)C(CC)C2OC3(C=CC(O)[C@@]4(CC[C@](C)(C5CC[C@@](O)(CC)C(C)O5)O4)O3)C(C)CC2C)O1 (stereo not given in full) | 14800 nM (active)
CC(C=CC(=O)NO)=C[C@@H](C)C(=O)c1ccc(N(C)C)cc1 | 372 nM (active)
O=S(=O)(O)CCSSCCS(=O)(=O)O | inactive
O=C1CSC(=O)N1C(CCc1ccncc1)COc1ccc(-c2cccc([N+](=O)[O-])c2)cc1 (stereo not given) | 10500 nM (active)
Cc1ncc(-c2ccnc(Nc3ccc(S(C)(=O)=O)cc3)n2)n1C(C)C | 1660 nM (active)
COc1cc(CCc2cc(NC(=O)c3ccc(N4C[C@@H](C)N[C@@H](C)C4)cc3)n[nH]2)cc(OC)c1 | 9350 nM (active)
C[C@@H](Oc1ccc2[nH]nc(C=Cc3cnn(CCO)c3)c2c1)c1c(Cl)cncc1Cl | 1870 nM (active)

Compound | Potency
O=C1NCCc2[nH]c(-c3ccncc3)cc21 | 2090 nM (active)
C=CCNC1=C2C[C@@H](C)C[C@H](OC)[C@@H](O)[C@@H](C)C=C(C)[C@H](OC(N)=O)[C@@H](OC)C=CC=C(C)C(=O)NC(=CC1=O)C2=O | 590 nM (active)
CC(=O)C1=C(O)C=C2Oc3c(C(C)=O)c(O)c(C)c(O)c3C2(C)C1=O (stereo not given) | inactive
CCCc1nc(C(C)(C)O)c(C(=O)O)n1Cc1ccc(-c2ccccc2-c2nn[nH]n2)cc1 | inactive
COc1ccc(Nc2nccc(NCCO)n2)cc1 | inactive
Cn1cc(C=CC(=O)c2cccc(F)c2)cc1C=CC(=O)NO | inactive
CCc1nc(-c2cccc(C)c2)c(-c2ccnc(NC(=O)c3ccccc3)c2)s1 | 935 nM (active)
Oc1cc2c(cc1O)C1c3ccc(O)c(O)c3OCC1(O)C2 (stereo not given) | inactive
CCc1c(O)cc(O)c(C(=O)c2ccc(OCCN3CCOCC3)c(OC)c2)c1CC(=O)N(CCOC)CCOC | 469 nM (active)
Nc1nc2c(c(=O)[nH]1)N(C=O)[C@H](CNc1ccc(C(=O)N[C@@H](CCC(=O)O)C(=O)O)cc1)CN2 | inactive
CCCNC(=O)[C@H]1O[C@H]1C(=O)N[C@H](C(=O)N1CCC[C@@H]1C(=O)OC)C(C)CC (stereo not given in full) | 33200 nM (active)
O=C(C=CC#Cc1cccc(NS(=O)(=O)c2ccccc2)c1)NO | 2350 nM (active)
Cc1ccc2nc(NCCN)c3ncc(C)n3c2c1 | 2640 nM (active)
COC(=O)C=CC(=O)OC | 18700 nM (active)
C=C1C(=CC=C2CCC[C@]3(C)[C@@H]([C@H](C)CCCC(C)(C)O)CC[C@@H]23)C[C@@H](O)C[C@@H]1O | 10500 nM (active)
Cc1cc(Nc2ncc3c(n2)N(C)C(=O)N(c2cc(NC(=O)c4cccc(C(F)(F)F)c4)ccc2C)C3)n(C)n1 | 372 nM (active)
C=CC(=O)Nc1cccc(Nc2nc(NC3CCC(N(C)C)CC3)nc3c2ncn3C(C)C)c1 (stereo not given) | 372 nM (active)
N[C@H]1CN(c2c(F)cc3c(=O)c(C(=O)O)cn(C4C[C@@H]4F)c3c2Cl)CC12CC2 (stereo not given in full) | inactive
COC1=C2C[C@@H](C)C[C@H](OC)[C@@H](O)[C@@H](C)C=C(C)[C@H](OC(N)=O)[C@@H](OC)C=CC=C(C)C(=O)NC(=CC1=O)C2=O | 132 nM (active)
CC(C)(C)c1nc2c3cc[nH]c(=O)c3c3cc(F)ccc3c2[nH]1 | 1480 nM (active)
